Read-outs that look alike come from different tables or passages of the source.

Set-up in all cases: species or system human, MV4-11 + K-562 + COLO205 + SK-N-BE2 + OVCAR-8
One test has as its system PKN2. As to conditions: read-out: apparent Kd, n = 1.
A further test relates to ROCK1. As to conditions: read-out: apparent Kd, n = 1.
Another test deals with ROCK2. As to conditions: read-out: apparent Kd, n = 1.
The subject of a further test is PLK1. As to conditions: read-out: apparent Kd; compound concentrations: 100 nM and 1000 nM (sheet 'Samples'), CATDS: 1; n = 1.
In a further test the test system is SLK. As to conditions: read-out: apparent Kd; compound concentrations: 100 nM and 1000 nM (sheet 'Samples'), CATDS: 1; n = 1.
The subject of a further test is TESK1. As to conditions: read-out: apparent Kd, n = 1.
[1] abbreviates: compound concentrations:100 nM and 1000 nM (sheet 'Samples').

Regarding `CCn1c(-c2nonc2N)nc2cnc(Oc3cccc(NC(=O)c4ccc(N(C)C)cc4)c3)cc21` [GSK248233A], the potency estimated from few doses in the test with PKN2 (setting [1]) is 1.78 µM; with ROCK1 (setting [1]) it was 0.23 µM; with ROCK2 (setting [1]) it was 0.181 µM. In the case of `NC(=O)c1sc(-n2cnc3ccccc32)cc1OCc1ccccc1Br` [GSK1023156A], in the test on PLK1, the potency estimated from few doses is 0.814 µM. On to `O=C1NC(=O)C(c2ccccc2Cl)=C1Nc1cccc(O)c1` [SB-390527], for which the potency estimated from few doses in the test on SLK is 1.14 µM. On to `Nc1nonc1-c1nc2cnccc2n1C1CC1` [SB-736302], for which the potency estimated from few doses is 0.348 µM in the test on PKN2 (compound concentrations: 100 nM and 1000 nM (sheet 'Samples'), CATDS: 0.42822259112974997); 1.82 µM with ROCK1 (compound concentrations: 100 nM and 1000 nM (sheet 'Samples'), CATDS: 0.19196895649818499); 1.38 µM with ROCK2 (compound concentrations: 100 nM and 1000 nM (sheet 'Samples'), CATDS: 0.21159695131376299).

For the compound `CC1=C(C(=O)Nc2ccc3[nH]nc(C)c3c2)C(c2ccc(C(F)(F)F)cc2)CC(=O)N1` (stereo not shown) [GSK466314A], the potency estimated from few doses in the test with ROCK1 (compound concentrations: 100 nM and 1000 nM (sheet 'Samples'), CATDS: 0.49623940575875802) is 0.0944 µM; in the test on ROCK2 (compound concentrations: 100 nM and 1000 nM (sheet 'Samples'), CATDS: 0.50381802643412599), 0.0916 µM. Take `N#Cc1ccc(C(=O)c2cnn(-c3ccc(F)cc3)c2N)cc1` [RO1153198-000]: the potency estimated from few doses in the test on TESK1 (compound concentrations: 100 nM and 1000 nM (sheet 'Samples'), CATDS: 0.53853377364092803) is 1.53 µM. Consider `CCCNC(=O)Nc1ccc(N(C)c2ccnc(NC3CC3)n2)cc1` [GW818933X], for which the potency estimated from few doses in the test with TESK1 (compound concentrations: 100 nM and 1000 nM (sheet 'Samples'), CATDS: 0.44455887865749399) was 1.86 µM.

For the compound `COc1cccc(C2=C(N(C)c3ccccc3)C(=O)NC2=O)c1` [SB-334865], in the test with PLK1, the potency estimated from few doses is 1.42 µM. For the compound `C[C@@H]1CC[C@H](C(=O)NC2CCCCC2)CN1c1cc(-c2ccc3c(N)n[nH]c3c2)nc(N)n1` [GSK2291363A], the potency estimated from few doses in the test with ROCK1 (setting [1]) was 2.01 µM; in the test with ROCK2 (setting [1]), 1.45 µM. With `Cc1nnc(-c2ccc(C)c(-c3ccc(C(=O)O)cc3)c2)o1` [GW608005X], in the test with TESK1 (setting [1]), the potency estimated from few doses is 0.9 µM.

(Values after PMC11062922 (Nature Chemical Biology, 2023).)
